IL1B secr inh = inflammasome signaling inhibition, IL-1 beta readout; THP-1 LPS/ATP IL-1B secretion, AlphaLISA, 16 h; active compounds read low; hit rate 4.7% among 360,000; activity change, % at 57.5 µM; in the data active = activity change below about -50%; inconclusive = mostly about -30% to -49%
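THP-1 cells pretreated 1 hr with compounds (up to 57.5 uM final), then stimulated with LPS (250 ng/mL final) plus ATP (1.25 mM final); secreted IL-1B measured by AlphaLISA after 16 hr, decreased signal indicating inhibition.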
HT1080 IDH1KD tx = toxicity to HT-1080 IDH1 knockdown cells (counter line); HT-1080 IDH1 knockdown viability, ATP luminescence, 48 h; Potency, µM (highest dose often 46.1 µM), for inactives: at the highest dose activity, negative = toxicity, hits mostly cytotoxic; hit rate 2% among 360,000; AID 686971;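 also: potency is read from the fitted curve at half-maximal effect; 0% = DMSO wells and -100% = cell-free medium wells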
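After a 2 h attachment period, IDH1KD HT-1080 cells took pin-transferred compound for 48 h at 37 °C; ATP-based luminescence after 10 min room-temperature reagent incubation reported viability.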
HT1080NT lethal = kills 2HG-producing HT-1080-NT fibrosarcoma cells; HT-1080-NT fibrosarcoma viability, CellTiter-Glo ATP luminescence, 48 h; AID 686970; Potency, µM (top dose mostly 46.1 µM), inactives show at the highest dose activity, negative = less viability, hits mostly cytotoxic; hit rate 1.6% among 360,000;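 also: NT is the 2HG producing partner of a matched IDH1 knockdown line; potency is read from the fitted curve at half-maximal effect; 0% = DMSO-treated cells and -100% = media-only wells without cells; nearly all actives have a fitted effect of over 55% in size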
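HT-1080-NT fibrosarcoma cells (2HG-overproducing), 750 cells/well in RPMI with 5% FBS, dosed after 2 h and incubated 48 h at 37C. CellTiter-Glo luminescence normalized to DMSO and no-cell wells; concentration-response curves fitted and classed.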
DT40 TDP1 CPT = DT40-hTDP1 cell growth loss with CPT | chicken DT40 Tdp1-/-;hTDP1 cells + 20 nM CPT, ATP luminescence, 48 h | Potency, µM (doses to about 46.2 µM), for inactives: top-dose activity change, negative = growth inhibition, most hits filed as inhibitors | hit rate 12% among 420,000; also: potency is read from the fitted curve at half-maximal effect; nearly all actives have a fitted effect of over 55% in size
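Cell growth measured by CellTiter-Glo luminescence after a minimum 48 h, 37 C compound exposure with 20 nM CPT in Tdp1-knockout DT40 cells stably expressing hTDP1, seeded 400/well; qHTS titration format.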
TDP1 cell noCPT = qHTS for Inhibitors of human tyrosyl-DNA phosphodiesterase 1 (TDP1): qHTS in cells in absence of CPT | Potency, µM (top dose mostly 46.2 µM), for the others: top-dose activity change, negative = growth inhibition, actives largely listed as inhibitors | hit rate 15% among 420,000 | DT40 Tdp1-/- hTDP1 cells, no CPT, ATP luminescence, 48 h | AID 686978, 2013; also: potency is read from the fitted curve at half-maximal effect; nearly all actives have a fitted effect of over 55% in size
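Luminescent ATP content (CellTiter-Glo) served as the growth readout. Knockout chicken DT40 cells expressing human TDP1 were exposed to compounds without camptothecin for a minimum 48 hr at 37 °C.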
ELG1 DNA repair = ELG1-dependent DNA repair inhibition | AID 504467 | hit rate 2.3% among 330,000 | HEK293T ELG1-luciferase reporter, luminescence, 16 h; DNA damage induced by 5-fluorouridine | Potency, µM (doses to about 46.1 µM), inactives show top-dose activity change, negative = inhibition, hits mostly inhibitors; also: potency is read from the fitted curve at half-maximal effect; nearly all actives have a fitted effect of over 55% in size
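Overnight (16 hr) co-exposure of 2,000 cells/well to 5-fluorouridine and compound at 37 °C preceded detection. Luciferase was quantified via ONE-Glo luminescence; loss of signal denotes inhibition.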
* marks the source's active call; other numbers are inactive results; [ ] = dose if it differs, or a comment. Most compounds without a hit are left out; they make up all but 19% or so of the library. Unless noted, calls follow the shape of the dose curve; as a rule, active = well fitted curve in the direction sought with a large enough effect; inconclusive = small, poorly fitted or top-dose-only effect, or another doubt; inactive = no such curve, though single readings can be large; an effect the other way counts as inactive or inconclusive. Unless noted, % is scaled to controls: 0 for no effect and ±100 for the full control effect.

What do the screens show for `O=C(NC1CCCCC1)Oc1cc2oc(=O)sc2cc1Br`?
IL1B secr inh: -17; HT1080 IDH1KD tx: -4%; HT1080NT lethal: -5%; DT40 TDP1 CPT: 16µM*; TDP1 cell noCPT: inconclusive; ELG1 DNA repair: inconclusive

What do the screens show for `Cc1ccc(CCNC(=O)c2ccc(CNS(=O)(=O)c3ccccc3)cc2)cc1`?
DT40 TDP1 CPT: 6.5µM*; TDP1 cell noCPT: 5.8µM*

Results for CC(C)(C)c1nc(CN2CCCCC2)cc(CN2CCCCC2)c1O ?
IL1B secr inh: -6; HT1080 IDH1KD tx: -6%; HT1080NT lethal: -9%; DT40 TDP1 CPT: 18µM*; TDP1 cell noCPT: inconclusive; ELG1 DNA repair: inconclusive

What do the screens show for `COc1ccc(CCN2C(=O)CCC2(C)c2nnnn2-c2c(C)cccc2C)cc1OC` (stereo unspecified)?
IL1B secr inh: 20; HT1080 IDH1KD tx: -2%; HT1080NT lethal: 6%; DT40 TDP1 CPT: -28%; TDP1 cell noCPT: -28%

How did N#Cc1ccc(CN2CCN(C(=O)C3CC(=O)N(c4ccc5c(c4)OCCO5)C3)CC2)cc1 (stereo unspecified) do in these assays?
IL1B secr inh: 8; HT1080 IDH1KD tx: 3%; HT1080NT lethal: -2%; DT40 TDP1 CPT: inconclusive; TDP1 cell noCPT: inconclusive

What do the screens show for `COc1ccc(C(=O)n2nnc3ccccc32)cc1Br`?
IL1B secr inh: -14; HT1080 IDH1KD tx: 6%; HT1080NT lethal: -2%; DT40 TDP1 CPT: 16µM*; TDP1 cell noCPT: inconclusive; ELG1 DNA repair: 35%

How did Cc1ccccc1OCCCCn1c(-c2ccc(Cl)cc2)nc2ccccc2c1=O do in these assays?
DT40 TDP1 CPT: -9%; TDP1 cell noCPT: -6%

How did CC1CCCCN1C(=S)NC(=O)c1cccs1 (stereo unspecified) do in these assays?
IL1B secr inh: 10; HT1080 IDH1KD tx: -7%; HT1080NT lethal: -6%; DT40 TDP1 CPT: inconclusive; TDP1 cell noCPT: 16µM*; ELG1 DNA repair: 1%

How did COc1ccc(N2CCN(C(=O)[C@H](C)N3C(=O)C4CC=CCC4C3=O)CC2)cc1 (stereo partly specified) do in these assays?
IL1B secr inh: -2; HT1080 IDH1KD tx: -4%; HT1080NT lethal: -5%; DT40 TDP1 CPT: -8%; TDP1 cell noCPT: -6%; ELG1 DNA repair: -6%

Results for Cc1coc2c(C)c3oc(=O)c(CCC(=O)N[C@@H](C)C(=O)N[C@@H](Cc4ccccc4)C(=O)O)c(C)c3cc12 ?
IL1B secr inh: -2; HT1080 IDH1KD tx: 1%; HT1080NT lethal: 3%; DT40 TDP1 CPT: 12%; TDP1 cell noCPT: -1%; ELG1 DNA repair: -1%

What do the screens show for `COCCNC(=S)N1CCC(C(=O)c2ccc3c(c2)OCCO3)CC1`?
IL1B secr inh: 23; HT1080 IDH1KD tx: 3%; HT1080NT lethal: 1%; DT40 TDP1 CPT: -22%; TDP1 cell noCPT: inconclusive; ELG1 DNA repair: -14%

Results for COc1cc(C(O)c2nc(-c3cccc(C(C)C)c3)cs2)ccc1F (stereo unspecified) ?
IL1B secr inh: 16; HT1080 IDH1KD tx: inconclusive; HT1080NT lethal: inconclusive; DT40 TDP1 CPT: inconclusive; TDP1 cell noCPT: 18µM*

Results for Cc1ccc(-n2nnnc2CNC(=O)C(C)C)cc1C ?
DT40 TDP1 CPT: -11%; TDP1 cell noCPT: -4%

Results for COc1ccccc1C(=O)Nc1ccc2nc(SCC(=O)N(C)C)sc2c1 ?
IL1B secr inh: -18; HT1080 IDH1KD tx: 16%; HT1080NT lethal: 21%; DT40 TDP1 CPT: -29%; TDP1 cell noCPT: inconclusive; ELG1 DNA repair: -12%

Source: PubChem BioAssay (National Center for Advancing Translational Sciences (NCATS))
